According to PubChem BioAssay AID492996 (Johns Hopkins Ion Channel Center, 2010):
Measured potencies and affinities stand elsewhere. Calls of active or inactive are those of the source.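 How the source made its calls: active means peak inhibition of the TRPC4 channel signal over 30% at some dose, with a fitted dose response curve; inactive means no inhibition or no dose response curve.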

target: Short transient receptor potential channel 4 (Mus musculus) (UniProt Q9QUQ5); test: TRPC4 inhibition under acetylcholine activation, SAR follow-up, cell-based, acetylcholine stimulus, HEK293 TRPC4, Fluo-4 (AID 492996); conditions: HEK293 TRPC4 cells, ACh-evoked Fluo-4 calcium flux; series mostly up to 20 µM
Sequence (Q9QUQ5 whole entry, looked up): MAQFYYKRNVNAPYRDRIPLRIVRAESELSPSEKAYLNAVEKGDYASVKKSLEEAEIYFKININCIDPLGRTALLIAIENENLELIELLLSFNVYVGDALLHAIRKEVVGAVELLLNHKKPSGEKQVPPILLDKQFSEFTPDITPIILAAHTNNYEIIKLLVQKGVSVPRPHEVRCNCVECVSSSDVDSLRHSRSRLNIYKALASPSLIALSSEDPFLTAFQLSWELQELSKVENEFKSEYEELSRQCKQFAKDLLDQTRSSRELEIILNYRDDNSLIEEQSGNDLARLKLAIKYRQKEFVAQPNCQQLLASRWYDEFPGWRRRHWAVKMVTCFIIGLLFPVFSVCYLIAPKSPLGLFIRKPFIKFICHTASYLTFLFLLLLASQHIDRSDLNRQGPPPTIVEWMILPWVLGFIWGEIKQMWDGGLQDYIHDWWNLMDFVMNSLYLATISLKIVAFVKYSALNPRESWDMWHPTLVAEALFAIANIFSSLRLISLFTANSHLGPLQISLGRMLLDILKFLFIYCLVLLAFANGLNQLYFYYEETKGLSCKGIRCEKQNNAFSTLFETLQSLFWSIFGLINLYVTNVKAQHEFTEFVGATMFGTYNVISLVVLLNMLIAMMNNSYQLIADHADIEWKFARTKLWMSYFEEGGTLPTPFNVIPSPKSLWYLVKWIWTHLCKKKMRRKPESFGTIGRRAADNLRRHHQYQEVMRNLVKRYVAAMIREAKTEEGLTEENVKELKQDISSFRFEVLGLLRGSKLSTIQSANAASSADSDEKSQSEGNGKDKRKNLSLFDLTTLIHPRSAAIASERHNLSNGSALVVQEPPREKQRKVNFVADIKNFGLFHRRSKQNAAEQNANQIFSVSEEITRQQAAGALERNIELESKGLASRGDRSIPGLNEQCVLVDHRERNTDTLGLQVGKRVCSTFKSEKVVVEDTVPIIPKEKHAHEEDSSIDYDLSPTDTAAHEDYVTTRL

outcome, inactive:
Cc1cc(N2CCN(c3ncccn3)CC2)nc2ccccc12
Cc1cc(N(C)CCN(C)C)nc2ccccc12
Cc1ccc2nc(N3CCCCCC3)cc(C)c2c1
Cc1cc(N2CCOc3ccccc32)nc2ccccc12
Cc1ccnc(N2CCCCCC2)c1
Cc1ccnc(N2CCCCCC2)n1
CCc1ccc2nc(N3CCCCCC3)cc(C)c2c1
Cc1cc(N2CCC(N3CCOCC3)CC2)nc2ccccc12
COc1ccc(N2CCN(c3cc(C)c4ccccc4n3)CC2)cc1
Cc1cc(N2CCCCCC2)nc2c(C)cccc12
COc1ccccc1N1CCN(c2cc(C)c3ccccc3n2)CC1
Cc1cc(N2CCOCC2)nc2ccccc12
Cc1cc(N2CCN(c3ccccc3C#N)CC2)nc2ccccc12
FC(F)(F)c1cc(N2CCCCCC2)nc2ccccc12
Cc1cc(N2CCN(CC3CCCO3)CC2)nc2ccccc12 (stereo unspecified)
CCN(CC)c1cc(C)c2ccccc2n1
Cc1cc(N2CCCC(O)C2)nc2ccccc12 (stereo unspecified)
c1ccc(-c2cc(N3CCCCCC3)nc3ccccc23)cc1
Cc1cc(N2CC(C)CC(C)C2)nc2ccccc12 (stereo unspecified)
COCCN(C)c1cc(C)c2ccccc2n1
Cc1cc(N2CCCCCC2)nc2ccc(F)cc12
